The text below walks through data of PubChem BioAssay AID624483 (NMMLSC, 2012).

The whole screen tested about 360,000 compounds, of which about 11,000 (3.1%) were called active. About 2% were inconclusive and are not listed. The entries come from a sample that favours actives as a whole. A number with no mark means an inactive call. No stated cut-off is given here; in the data, active means fluorescence intensity above about 16000; inconclusive means no clear call, values can overlap the other calls; inactive means below that.

The test can be described thus: compound fluorescence in toxin protease inhibitor counterscreen, primary screen, artefact control for toxin protease inhibitor project, biochemical, multiplex microsphere, HTS (AID 624483). The following applies: compound autofluorescence counterscreen, microsphere flow cytometry; hits give high values.
As for `O=C1NC2(CCCCC2)N=C1c1ccccc1`, the fluorescence intensity was 24900 (active).
On to `CCOC(=O)c1c(-c2ccccc2)oc2ccc(OCC(=O)NN)cc12`, for which the fluorescence intensity was 3330.
As for `CC1CCCCC1NC(=O)CSc1nnc(-c2ccncc2)n1CCCN(C)C` (configuration not stated), the fluorescence intensity is 4240.
Turning to `Cc1ccc(Cn2c(=N)c(S(=O)(=O)c3ccc(C)cc3)cc3c(=O)n4ccccc4nc32)cc1`, the fluorescence intensity is 4390.
For the compound `CCn1c(SCC(=O)c2ccc(Cl)s2)nnc1-c1cccs1`, the fluorescence intensity was 3490.
As to `Nc1cccc(-c2cncc(N3CCN(Cc4ccccn4)CC3)n2)c1`, the fluorescence intensity is 3020.
For the compound `COc1ccc(C(c2nnnn2C2CCCCC2)N2CCN(c3ccccc3F)CC2)cc1` (configuration not stated), the fluorescence intensity was 2590.
Turning to `CCc1sc(C(=O)N2CCN(CC(=O)Nc3cccc(F)c3)CC2)cc1C`, the fluorescence intensity was 3730.
Turning to `O=C(CSc1nc2ccccc2o1)N1CCN(c2ccc(Cl)cc2)CC1`, the fluorescence intensity is 6400.
For the compound `CCN(CC)c1ccc(NC(=O)CCc2nnc3ccc(N4CCCCC4)nn23)c(C)c1`, the fluorescence intensity is 4470.
In the case of `CN(Cc1ccccc1)c1nc2c(c(=O)[nH]c(=O)n2C)n1CCSc1nc2ccccc2[nH]1`, the fluorescence intensity was 3450.
Regarding `COc1ccccc1C(=O)C(O)c1ccccc1OC` (configuration not stated), the fluorescence intensity is 20300 (active).
Regarding `Cc1nc(C(F)(F)F)ccc1C(=O)N1CCC1(C)C(=O)NS(=O)(=O)c1ccccc1Cl` (configuration not stated), the fluorescence intensity was 2880.
In the case of `c1cnn(-c2cc(N3CCOCC3)ncn2)c1`, the fluorescence intensity is 17000 (active).
Take `CCOC(=O)C1=C(CN2CCc3ccccc32)NC(=O)NC1c1cc(C)ccc1C` (configuration not stated): the fluorescence intensity was 23800 (active).
Regarding `COC(=O)c1ccc(NC(=O)CSc2nnc(C3CC3)n2C)cc1`, the fluorescence intensity is 5470.
`CC(C)Oc1cc(F)ccc1-c1cc(C(=O)Nc2cccc(Cl)c2)[nH]n1`: the fluorescence intensity is 3940.
As to `COC(=O)c1sc(NC(=O)c2csc3c2CCCC3)nc1C`, the fluorescence intensity was 19100 (active).
The same measure for `CCc1nc2c(OCCOc3ccccc3)cccn2c1N(C)C(=O)c1cccs1`: 3880.
In the case of `CC1(C)OC(=O)C2=C(C[C@@H](C3CC3)O[C@H]2CCc2cccc(Cl)c2)O1`, the fluorescence intensity is 6150.
For the compound `CC(=O)N(CC(O)CO)c1c(I)c(C(=O)NCC(O)CO)c(I)c(C(=O)NCC(O)CO)c1I` (configuration not stated), the fluorescence intensity is 5720.
Turning to `CC1=NNC(=O)C1CC(=O)N/N=C/c1ccncc1` (configuration not stated), the fluorescence intensity is 4920.
The same measure for `Cc1ccccc1S(=O)(=O)NC(=O)C1(C)CCN1C(=O)C1(c2ccc(Cl)cc2)CC1` (configuration not stated): 4140.
For the compound `Cc1nc2c(OCC(=O)C(C)(C)C)cccn2c1N(C)Cc1cccs1`, the fluorescence intensity was 2880.
Turning to `CC1(C)Cc2ccccc2-c2nc(CN3CCOCC3)[nH]c(=O)c21`, the fluorescence intensity is 22300 (active).
As to `Cc1ccc(NCc2n[nH]c(=S)n2-c2ccccc2)cc1Cl`, the fluorescence intensity is 4580.
For the compound `COc1cc(N2CCCC2)c(OC)cc1/C=C(/C#N)c1cccc(Br)c1`, the fluorescence intensity is 20000 (active).
Turning to `CCCCNC(=O)CSc1nccn1Cc1ccccc1`, the fluorescence intensity is 8790.
Under `CCc1nc2nc(C)c(NS(=O)(=O)c3ccc4c(c3)CCCC4)c(=O)n2[nH]1` stands 4030.
For the compound `O=C(Nc1ccc(F)cc1)Nc1nnc([C@H]2C[C@H](O)[C@@H](CO)O2)s1`, the fluorescence intensity was 2870.
On to `C=CCN(CC=C)S(=O)(=O)c1ccc(C(=O)Nc2nc3c(s2)CCc2ccccc2-3)cc1`, for which the fluorescence intensity is 11000.
`CCOC(=O)NNc1cc(C(F)(F)F)ccn1`: the fluorescence intensity was 3590.
Under `COc1ccc(C(c2nnnn2C2CCCC2)N2CCN(C/C=C/c3ccccc3)CC2)cc1` (configuration not stated) stands 5910; under `Nc1ncnc2c1ncn2[C@@H]1O[C@H](CNC(=O)[C@H](N)Cc2cccnc2)[C@@H](O)[C@H]1O`, 6300; under `O=C(COc1ncnc2ccccc12)NC(=O)NCc1ccccc1`, 16500 (active).
As to `Nc1nc2c(ncn2[C@@H]2O[C@H](CNS(=O)(=O)N3CCc4ccccc4C3)[C@@H](O)[C@H]2O)c(=O)[nH]1`, the fluorescence intensity is 5780.
For `CCOC(=O)C1(C)CCCN(C(=O)c2ccc(N(C)C)cc2)C1` (configuration not stated), the fluorescence intensity is 9620.
The same measure for `Cn1c(=O)c(=O)n(C)c2cc(S(=O)(=O)NCCc3ccccc3)ccc21`: 21300 (active); for `CC(=O)c1ccc(NC(=O)CSc2nc3ccccc3c(=O)n2CCCN2CCOCC2)cc1`: 3650.
Consider `COC(=O)c1cc(C)sc1NC(=O)CC1Nc2ccccc2NC1=O` (configuration not stated), for which the fluorescence intensity is 4220.
As to `CC(C)(C)C1CCC(=O)N2CCC[C@]2(c2ccccc2)C1` (some centres not stated), the fluorescence intensity was 5900.
As for `CCN(CC)C(=O)C(=O)c1cn(CC(=O)NCc2ccc3c(c2)OCO3)c2ccccc12`, the fluorescence intensity was 4830.
With `Cc1cc(C)c(S(=O)(=O)NCC2CCC(C(=O)NCc3ccc4c(c3)OCO4)CC2)c(C)c1` (configuration not stated), the fluorescence intensity was 8390.
For the compound `CC(C)C[C@H]1CNC(=O)C(=O)N1C[C@H]1CCCN1C[C@H](Cc1ccc(O)cc1)N1C[C@H](CC(C)C)N(CC2CCCCCC2)C(=O)C1=O`, the fluorescence intensity was 4880.
As to `C=CCC[C@H](CCCCC)OC(=O)/C=C/[C@H](O)[C@@H](O)C[C@@H](O)CC=C`, the fluorescence intensity was 4110.
With `CCOC(=O)CC1=C(C(=O)OCC)C2(C(=O)N1)C(C(=O)OC)=C(N)Oc1ccccc12` (configuration not stated), the fluorescence intensity was 4280.
With `CCc1ccccc1NC(=O)CN1CCN(C(=O)c2cc(C3CC3)nn2-c2ccccc2)CC1`, the fluorescence intensity is 3950.
On to `CCCCCC(=O)Nc1ccc(-c2cn3cccnc3n2)cc1`, for which the fluorescence intensity was 4250.
Under `CCCCn1c(O)c(C(CC)=NCc2ccco2)c(=O)[nH]c1=O` stands 22200 (active).
As for `CC1(C)CC(=O)C2=C(C1)N=C1SCCC(=O)N1C2c1ccc(C(F)(F)F)cc1` (configuration not stated), the fluorescence intensity was 22500 (active).
With `C=CCc1ccc(OCCOc2cccc(/C=N/n3cnnc3)c2)c(OC)c1`, the fluorescence intensity was 2600.
Consider `Cc1ccc(C(c2nnnn2CS(=O)(=O)c2ccc(C)cc2)N2CCC(C)CC2)cc1` (configuration not stated), for which the fluorescence intensity is 4360.
The same measure for `CNC(=O)c1ccsc1NC(=O)c1ccc(S(=O)(=O)N2CCOCC2)cc1`: 2470; for `COc1ccc(-n2ncc3c(N4CCc5ccccc54)ncnc32)cc1`: 22400 (active).
With `C#CC(C)(C)NC(=O)CSc1nc2c(c(=O)n(C)c(=O)n2C)n1CCCC`, the fluorescence intensity was 5580.
`Cc1cc(Cl)nc(NC(=O)Nc2cccc(Cl)c2)n1`: the fluorescence intensity is 3440.
Under `CCOC(=O)C1=CCC(c2ccc(F)cc2)N(S(=O)(=O)c2ccc(C)cc2)C1` (configuration not stated) stands 6000; under `COc1ccc(OC)c(C(O)c2ncc(-c3cccc(C(F)(F)F)c3)[nH]2)c1` (configuration not stated), 3890.
For the compound `O=C(NCCc1ccccc1)c1cccc(NC(=O)c2ccccc2)c1`, the fluorescence intensity was 3070.
The same measure for `COc1cccc(C(=O)OCc2cc(=O)oc3c(C)c(C)ccc23)c1OC`: 5450.
In the case of `O=C(COC(=O)c1ncc(Cl)c(Cl)c1Cl)NNC(=O)c1ccccc1`, the fluorescence intensity was 4100.
As for `Cc1ccc(Oc2ccc3c(c2)C(=O)N(c2cccc4cccnc24)C3=O)cc1`, the fluorescence intensity was 21000 (active).
Turning to `CC(C)c1ccc(NC(=O)COC(=O)c2ccc(CN3CCCC3=O)cc2)cc1`, the fluorescence intensity is 3760.
With `COC(=O)c1ccc(CSc2nncn2N)cc1`, the fluorescence intensity is 4020.
As to `CC(=O)Nc1ccc(C(=O)CSc2nnc(Cc3ccccc3)o2)cc1`, the fluorescence intensity was 16300 (active).
As to `CC(C)(C)S(=O)N1Cc2cc(C(=O)NCCCN3CCOCC3)nc(-c3cccc(-c4cc5ccccc5o4)c3)c2[C@H]1CCO` (some centres not stated), the fluorescence intensity is 4620.
`COc1ccc(-n2c(SCC(=O)NCc3cccs3)nnc2-c2ccoc2C)cc1`: the fluorescence intensity is 3110.
Under `COc1ccccc1C1C(C(N)=O)=C(C)Nc2nc(CCCO)nn21` (configuration not stated) stands 3450; under `Fc1ccc(N2N=C(c3cccs3)CC2c2ccco2)c(F)c1` (configuration not stated), 20900 (active); under `CC=CCn1c(SCCCc2ccccc2)nc2c1c(=O)[nH]c(=O)n2C`, 3020.
As for `CN1OC[C@@H]2CN(C(=O)C(C)(C)C)[C@H](c3ccc(-n4ccnc4)cc3)C[C@@H]21`, the fluorescence intensity is 4320.
Under `Cc1ccc(NC(=O)COc2ccc(/C=N\NC(=O)c3cccnc3)cc2)cc1C` stands 4500; under `CCOC(=O)C1CCN(C(=O)Cn2cc(C#N)c3ccccc32)CC1`, 3760; under `COc1cc(Cl)c(C)cc1NC(=O)CSc1nnc(-c2cccnc2)n1Cc1ccco1`, 20700 (active).
As to `CCOC(=O)c1sc(NC(=O)CSc2nc(C)cc(C(F)(F)F)n2)c(C#N)c1C`, the fluorescence intensity was 20700 (active).
For the compound `COC(=O)CNC(=O)c1ccc2c(c1)S(=O)(=O)c1ccccc1C2=O`, the fluorescence intensity was 2970.
Consider `Cc1cc(C)nc(NNC2=CC(=O)CC(C)(C)C2)n1`, for which the fluorescence intensity is 2520.
`Cc1cc(=O)oc2cc(OC(C)C(=O)Nc3ccc(N4CCOCC4)cc3)ccc12` (configuration not stated): the fluorescence intensity is 22000 (active).
In the case of `CC1CC(=NNC(=O)C2COc3ccccc3O2)CC(C)(C)C1` (configuration not stated), the fluorescence intensity was 4030.
Regarding `CC(C)CN1CCC1(C)C(=O)Nc1ccc(OC(F)F)cc1` (configuration not stated), the fluorescence intensity was 3880.
Consider `Cc1ccc(C(=O)N2CCCc3ccccc32)c(Cl)c1`, for which the fluorescence intensity was 3770.
The same measure for `NC(=O)COc1ccc2c3c(c(=O)oc2c1)CCCCC3`: 24300 (active); for `COc1ccc2c(c1)CCc1c(C(=O)N3CCc4ccccc4C3)noc1-2`: 21600 (active); for `CCOC(=O)C1=CCC2C(=O)N(Cc3ccccc3)C(=O)C12` (configuration not stated): 4910.
Take `CCS(=O)(=O)Nc1ccc(C2=NN(C(C)=O)C(c3cccs3)C2)cc1` (configuration not stated): the fluorescence intensity is 2400.
Take `CCNC(=O)C1CCCN(C(=O)c2ccc(OC)cc2OC)CC1` (configuration not stated): the fluorescence intensity is 2850.
Under `CCOCCCN(C(=O)Cn1nnc(-c2ccc(OC)c(OC)c2)n1)C(CC)C(=O)NC1CCCC1` (configuration not stated) stands 3360; under `COC(=O)c1sc2ncccc2c1OCc1ccc(Cl)cc1Cl`, 23500 (active); under `CCOC(=O)N1CCC(NC(=O)Cc2cn(C)c3ccccc23)CC1`, 2810.
With `CCOc1ccc(NC(=O)CCS(=O)(=O)c2ccc3c(c2)CCCN3C(=O)CC)cc1`, the fluorescence intensity was 10500.
Under `Cc1[nH]c(C)c(S(=O)(=O)N2CCN(c3cccc(C(F)(F)F)c3)CC2)c1C(=O)N1CCCCC1` stands 5140; under `O=C(NCCS(=O)(=O)N1CCN(c2ccc(F)cc2)CC1)c1ccc2c(c1)OCO2`, 4110.
Under `COc1cccc(C(NC(C)=O)c2nc(-c3ccccc3OC)cs2)c1` (configuration not stated) stands 3680; under `Cn1nnnc1SCC(=O)N1CCN(Cc2ccccc2)CC1`, 19800 (active); under `COc1cc(/C=N/N2CCN(c3ccccc3)CC2)ccc1OC(C)=O`, 4030.
Regarding `N#CCCN(C(=O)Nc1ccc(Cl)c(Cl)c1)C1CCCCC1`, the fluorescence intensity is 2920.
Regarding `COc1ccc(CCn2c(O)c(C=NC3CC3)c(=O)[nH]c2=O)cc1OC`, the fluorescence intensity is 3180.
